# According to PubChem BioAssay (Tox21):
# “And” between values parts separate entries of the source, which are not always exact repeats. Equal values may be shown once. Results filed as inconclusive are left out. Entries that show only a call come without a potency. The source holds several records for some structures; these can differ, active in one and inactive in another. The source made the active and inactive calls. Unless noted, calls follow the shape of the dose curve; as a rule, active = well fitted curve in the direction sought with a large enough effect in the repeat runs; inconclusive = weak or mixed curves; inactive = no such curve, though single readings can be large; an effect the other way counts as inactive or inconclusive.
# Columns and labels:
# [1] = qHTS assay to identify small molecule antagonists of the peroxisome proliferator-activated receptor delta (PPARd) signaling pathway - cell viability counter screen (AID 743213); also: nearly all actives have a fitted effect of over 50% in size; also: potency is read from the fitted curve at half-maximal effect
# In short: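 Luminescence from CellTiter-Glo, added after the bla read and incubated 30 min at room temperature, gives viability of HEK293H PPARd-bla cells exposed to compounds for 17 h at 37 C with 300 nM L165041.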
# [2] = molecular target: Bile acid receptor (Homo sapiens) (UniProt Q96RI1); assay: qHTS assay to identify small molecule antagonists of the farnesoid-X-receptor (FXR) signaling pathway (AID 743217; active = well fitted inhibition curve with a large enough effect in the signal ratio in the repeat runs, not every such curve was filed as active; the % refers to the signal ratio; also: potency is read from the fitted curve at half-maximal effect)
# In short: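 FXR-UAS-bla HEK 293T cells pre-incubated 5 h at 37 °C, then exposed to compounds with chenodeoxycholic acid (50 uM final) for 16 h at 37 °C. Beta-lactamase reporter read by LiveBLAzer B/G FRET substrate fluorescence after 2 h at room temperature.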
# [3] = qHTS assay to identify small molecule agonists of the farnesoid-X-receptor (FXR) signaling pathway - cell viability counter screen (AID 743218); also: nearly all actives have a fitted effect of over 45% in size; also: potency is read from the fitted curve at half-maximal effect
# In short: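 FXR-UAS-bla HEK 293T cells, plated 5 h at 37 C, were exposed to compounds for 16 h at 37 C. CellTiter-Glo was then added to the same wells as the bla readout; luminescence read after 30 min at room temperature.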
# [4] = molecular target: Peroxisome proliferator-activated receptor delta (Homo sapiens) (UniProt Q03181); assay: qHTS assay to identify small molecule agonists of the peroxisome proliferator-activated receptor delta (PPARd) signaling pathway (AID 743212; calls by dose curve;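 also: HEK293H cells with PPARd UAS beta-lactamase reporter GeneBLAzer system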)
# In short: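 HEK293H PPARd-bla cells; 5 h preincubation 37 C/5% CO2; compound (DMSO) 37 C; LiveBLAzer B/G FRET substrate 2 h RT; fluorescence intensity.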
# [5] = qHTS assay to identify small molecule antagonists of the farnesoid-X-receptor (FXR) signaling pathway - cell viability counter screen (AID 743221; active = well fitted cell-killing curve with a large enough effect in the repeat runs, not every such curve was filed as active; also: nearly all actives have a fitted effect of over 50% in size; also: potency is read from the fitted curve at half-maximal effect)
# In short: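 FXR-UAS-bla HEK 293T cells were treated with test compounds plus chenodeoxycholic acid (50 uM final) for 16 h at 37 C. Cell viability in the same wells was then read as CellTiter-Glo luminescence after 30 min at room temperature.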
# [6] = molecular target: Peroxisome proliferator-activated receptor delta (Homo sapiens) (UniProt Q03181); assay: qHTS assay to identify small molecule antagonists of the peroxisome proliferator-activated receptor delta (PPARd) signaling pathway (AID 743215; active = well fitted inhibition curve with a large enough effect in the signal ratio in the repeat runs, not every such curve was filed as active; the % refers to the signal ratio;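 also: cells stimulated with agonist L165041 at 300 nM final during compound exposure; series mostly up to about 62 µM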)
# In short: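 PPARd UAS-bla HEK293H cells were pre-incubated 5 h at 37 C, then given test compounds in DMSO plus agonist L165041 (300 nM final). After 17 h at 37 C, beta-lactamase FRET substrate was added; fluorescence read after 2 h at room temperature.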
# [7] = molecular target: Vitamin D3 receptor (Homo sapiens) (UniProt P11473); assay: qHTS assay to identify small molecule agonists of the vitamin D receptor (VDR) signaling pathway (AID 743222; calls by dose curve)
# In short: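 VDR-bla cells were plated 4 h at 37C/5% CO2, then exposed to compounds in DMSO for 16 h. After LiveBLAzer B/G FRET substrate addition and 2 h at room temperature, beta-lactamase reporter fluorescence was read.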
# [8] = molecular target: Vitamin D3 receptor (Homo sapiens) (UniProt P11473); assay: qHTS assay to identify small molecule antagonists of the vitamin D receptor (VDR) signaling pathway (AID 743223; active = well fitted inhibition curve with a large enough effect in the signal ratio in the repeat runs, not every such curve was filed as active; the % refers to the signal ratio)
# In short: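 VDR-bla cells were plated, incubated 4 h at 37C, then given compound and 1alpha,25-dihydroxyvitamin D3 (3 nM final). After 16 h at 37C, LiveBLAzer B/G FRET substrate was added for 2 h at room temperature and fluorescence read.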
# Chain of Peroxisome proliferator-activated receptor delta (Homo sapiens) (Q03181 whole entry, looked up): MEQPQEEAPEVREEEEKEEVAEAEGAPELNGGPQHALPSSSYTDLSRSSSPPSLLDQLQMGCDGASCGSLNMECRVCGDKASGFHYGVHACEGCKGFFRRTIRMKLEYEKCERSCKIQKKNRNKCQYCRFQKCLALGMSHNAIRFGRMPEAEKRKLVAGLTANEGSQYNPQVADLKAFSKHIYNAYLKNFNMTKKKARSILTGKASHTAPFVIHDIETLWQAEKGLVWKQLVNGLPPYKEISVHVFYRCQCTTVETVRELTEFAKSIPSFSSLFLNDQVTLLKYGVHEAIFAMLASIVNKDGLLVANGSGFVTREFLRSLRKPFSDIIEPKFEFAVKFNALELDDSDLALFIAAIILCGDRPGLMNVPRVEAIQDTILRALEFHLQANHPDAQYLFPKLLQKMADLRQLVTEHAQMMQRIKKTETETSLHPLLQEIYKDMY
# Chain of Vitamin D3 receptor (Homo sapiens) (P11473 whole entry, looked up): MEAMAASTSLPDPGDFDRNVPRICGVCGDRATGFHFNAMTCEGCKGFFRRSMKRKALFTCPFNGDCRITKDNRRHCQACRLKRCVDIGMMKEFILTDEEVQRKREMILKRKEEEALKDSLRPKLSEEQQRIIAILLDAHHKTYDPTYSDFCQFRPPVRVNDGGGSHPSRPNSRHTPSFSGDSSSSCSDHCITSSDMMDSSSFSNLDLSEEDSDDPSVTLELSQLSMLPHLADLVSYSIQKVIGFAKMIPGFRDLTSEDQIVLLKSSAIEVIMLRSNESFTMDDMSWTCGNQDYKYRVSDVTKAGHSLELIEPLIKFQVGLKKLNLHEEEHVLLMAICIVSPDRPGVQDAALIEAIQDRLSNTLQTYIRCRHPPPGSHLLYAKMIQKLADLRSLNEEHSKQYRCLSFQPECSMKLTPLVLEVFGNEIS
# Chain of Bile acid receptor (Homo sapiens) (Q96RI1 whole entry, looked up): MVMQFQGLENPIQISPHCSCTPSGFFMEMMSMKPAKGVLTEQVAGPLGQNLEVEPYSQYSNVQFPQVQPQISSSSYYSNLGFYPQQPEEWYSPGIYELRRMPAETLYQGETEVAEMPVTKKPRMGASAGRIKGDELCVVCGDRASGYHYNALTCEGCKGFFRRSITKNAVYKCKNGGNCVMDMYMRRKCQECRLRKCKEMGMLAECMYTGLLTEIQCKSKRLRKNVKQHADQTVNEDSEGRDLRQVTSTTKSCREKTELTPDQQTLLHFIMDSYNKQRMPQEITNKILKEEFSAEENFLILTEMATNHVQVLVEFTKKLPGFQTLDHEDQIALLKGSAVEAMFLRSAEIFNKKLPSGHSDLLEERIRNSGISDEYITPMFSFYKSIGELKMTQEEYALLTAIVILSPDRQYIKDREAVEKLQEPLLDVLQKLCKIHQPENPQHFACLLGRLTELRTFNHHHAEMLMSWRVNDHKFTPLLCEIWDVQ
SMILES,Potency [1],Potency [2],Potency [3],outcome [4],Potency [5],outcome [6],outcome [7],outcome [8]
O=C(CCCN1CCC(O)(c2ccc(Cl)cc2)CC1)c1ccc(F)cc1,30.9 µM (active) and 21.1 µM (active),inactive,30.9 µM (active) and inactive,–,–,–,–,–
CCC/C=C/C=O,inactive,–,–,inactive,inactive,–,–,–
Cc1ccc(N)c([N+](=O)[O-])c1,inactive,–,inactive,inactive,inactive,inactive,inactive,inactive
CNC[C@H](O)c1ccc(O)c(O)c1,inactive,–,–,–,inactive,–,inactive,inactive
O=C(O)CCCCCCCCCCCC(=O)O,inactive,inactive,–,inactive,inactive,inactive,inactive,inactive
c1ccc2c(c1)[nH]c1ccccc12,inactive,–,inactive,inactive,inactive,inactive,–,–
C=C1C[C@H]2[C@@H]3C=C(C)C4=CC(=O)CC[C@]4(C)[C@H]3CC[C@]2(C)[C@@]1(OC(C)=O)C(C)=O,inactive,–,inactive,–,inactive,–,–,–
CC1=CC(C)(C)Nc2ccccc21,inactive,–,–,inactive,inactive,inactive,inactive,–
CC(=O)[C@@]1(O)CC[C@H]2[C@@H]3C[C@H](C)C4=CC(=O)C=C[C@]4(C)[C@@]3(F)[C@@H](O)C[C@@]21C,inactive,inactive,–,inactive,inactive,–,inactive,inactive
Oc1ccc(C(c2ccc(O)cc2)C(Cl)(Cl)Cl)cc1,38.9 µM (active),–,–,–,inactive,–,inactive,–
CN(C)CCCN1c2ccccc2Sc2ccc(Cl)cc21,13.8 µM (active) and 18.8 µM (active),49 µM (active) and 26.6 µM (active),21.9 µM (active) and 26.6 µM (active),–,43.6 µM (active) and 26.6 µM (active),–,–,–
CCCCCC1C(=O)CCC1CC(=O)OC (stereo unspecified),inactive,–,–,inactive,inactive,inactive,inactive,inactive
[O-]/[N+](=N\O)c1ccccc1,inactive,–,–,inactive,inactive,inactive,inactive,inactive
C/C=C/C(=O)N(CC)c1ccccc1C,inactive,–,inactive,–,inactive,–,inactive,inactive
COC(=O)CC(=O)OC,inactive,–,–,inactive,inactive,inactive,inactive,inactive
CCCCCCC(C)O (stereo unspecified),inactive,–,inactive,inactive,inactive,inactive,inactive,inactive
OCCNCCO,inactive,–,–,inactive,inactive,inactive,inactive,inactive
Cc1ccc(C(C)(C)C)cc1,inactive,–,–,inactive,inactive,inactive,inactive,inactive

SMILES,Potency [1],Potency [2],Potency [3],outcome [4],Potency [5],outcome [6],outcome [7],outcome [8]
CCc1cccc2c3c([nH]c12)C(CC)(CC(=O)O)OCC3 (stereo unspecified),inactive,inactive,inactive,–,inactive,–,inactive,inactive
C[C@]12CC[C@@H]3c4ccc(O)cc4CC[C@H]3[C@@H]1CC[C@H]2O,inactive,–,inactive,inactive,inactive,inactive,inactive,inactive
Nc1ccc(N)c(Cl)c1,inactive,–,–,inactive,inactive,inactive,inactive,–
COc1ccc2nc(N)sc2c1,inactive,–,inactive,–,inactive,–,inactive,inactive
COc1ccc(-c2coc3cc(O)cc(O)c3c2=O)cc1,inactive,–,inactive,–,inactive,inactive,inactive,inactive
Cc1ccc(S(=O)(=O)NCl)cc1,inactive,–,inactive,inactive,inactive,inactive,–,–
CC(C)[C@@H]1CC[C@@H](C)CC1=O,inactive,–,inactive,–,inactive,–,–,–
CN(C)/N=N/c1nc[nH]c1C(N)=O,inactive,inactive,–,inactive,inactive,inactive,–,–
Cc1ccc([N+](=O)[O-])c(C)c1,inactive,inactive,–,inactive,inactive,inactive,inactive,inactive
O=C(O)c1ccc(O)cc1,inactive,inactive,–,inactive,inactive,inactive,–,–
CCC(=O)O[C@H]1[C@H](O[C@@H]2[C@@H](C)[C@H](O[C@H]3C[C@@](C)(OC)[C@@H](O)[C@H](C)O3)[C@@H](C)C(=O)O[C@H](CC)[C@@](C)(O)[C@H](O)[C@@H](C)C(=O)[C@H](C)C[C@@]2(C)O)O[C@H](C)C[C@@H]1N(C)C,23 µM (active) and inactive,–,32.5 µM (active) and inactive,–,32.5 µM (active) and inactive,–,inactive,–
CN(C)C,inactive,–,inactive,–,inactive,–,inactive,–
CN(Cc1cnc2nc(N)nc(N)c2n1)c1ccc(C(=O)N[C@@H](CCC(=O)O)C(=O)O)cc1,–,376 nM (active),–,–,–,–,–,–
CCOC(=O)C(C)Oc1ccc(Oc2cnc3cc(Cl)ccc3n2)cc1 (stereo unspecified),inactive,inactive,–,inactive,inactive,inactive,inactive,–
C=C[C@@]1(C)CC(=O)[C@]2(O)[C@@]3(C)[C@@H](O)CCC(C)(C)[C@@H]3[C@H](O)[C@H](OC(C)=O)[C@@]2(C)O1,9.77 µM (active),–,9.77 µM (active) and 8.41 µM (active),inactive,1.74 µM (active),–,inactive,–
O=[Se](O)O,inactive,–,inactive,inactive,inactive,inactive,–,–
c1ccc2ncccc2c1,inactive,–,–,inactive,inactive,inactive,–,–
C[C@]12CC[C@@H]3c4ccc(O)cc4CC[C@H]3[C@@H]1CC[C@@H]2O,inactive,–,–,inactive,inactive,inactive,inactive,inactive
